From PubChem BioAssay
An excerpt weighted towards active compounds, which were near 11% of everything screened.
G9a inh: G9a (human) methyltransferase inhibition; 350,000 tested, 8.8% active; AID 504332; Q96KQ7; G9a H3K9 monomethylation, AlphaScreen, 2 h; Potency, µM (titrated, usually from 102 µM), most hits filed as inhibitors; further: nearly all actives have a fitted effect of over 75% in size
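Step 1: enzyme (final 20 nM) with compound, 15 min RT. Step 2: substrate peptide 500 nM and SAM 20 uM, 2 h RT. Step 3: anti-H3K9me1 antibody and AlphaScreen beads, 10 min, then plate read.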
BAZ2B inh: inhibitors of human BAZ2B bromodomain; Q9UIF8; AlphaScreen BAZ2B-H3K14Ac peptide displacement; Potency, µM (titrated, usually from 114 µM), actives largely listed as inhibitors; 360,000 tested, 4.4% active; AID 504333; further: nearly all actives have a fitted effect of over 60% in size
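Complex of BAZ2B and biotin-H3K14Ac (50 nM apiece) forms over 30 min at RT, then faces library compounds up to 110 uM for another 30 min; AlphaScreen beads added, 20 min dark incubation, luminescence read.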
L3MBTL1 block: inhibitors of human L3MBTL1. Q9Y468. AlphaScreen L3MBTL1–H3K9me1 peptide binding. Potency, µM (titrated, usually from 57.1 µM), actives largely listed as inhibitors. 230,000 tested, 0.66% active. AID 485360; further: nearly all actives have a fitted effect of over 60% in size
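AlphaScreen assay: L3MBTL1 (50 nM final) was preincubated 30 min at room temperature with biotinylated H3(1-15)K9me1 peptide (75 nM final), then 30 min with library compounds; streptavidin donor and nickel chelate acceptor beads (10 ug/mL final) added, 30 min dark.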
HP1b binding inh: blocks HP1-beta chromodomain binding to methylated histone tails; P83916; AlphaScreen HP1-beta / biotin-H3K9me3 peptide binding; Potency, µM (titrated, usually from 114 µM), hits mostly inhibitors; 390,000 tested, 0.56% active; AID 540317; further: nearly all actives have a fitted effect of over 70% in size
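Compound inhibition of the preformed complex between 50 nM HP1-beta and 50 nM biotinylated H3K9me3 peptide was read by AlphaScreen. Buffer was PBS pH 7.4 with 0.01% Tween-20. Incubations ran 30 min at room temperature, with 10 ug/mL donor/acceptor beads.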
JMJD2A Tudor inh: blocks the human JMJD2A Tudor domain. O75164. AlphaScreen JMJD2A-Tudor / H3K4me3 peptide binding. Potency, µM (top dose mostly 114 µM), most hits filed as inhibitors. 390,000 tested, 4.4% active. AID 504339; further: nearly all actives have a fitted effect of over 50% in size
A number is an active result; 0 = inactive; ? = inconclusive; - = not tested or not shown; [ ] = dose if it differs, or a comment. The call rests on the fitted dose curve; in most records, active means well fitted inhibition curve with a large enough effect; inconclusive means small, poorly fitted or top-dose-only effect; inactive means no such curve, though single readings can be large or run the other way.

SMILES	G9a inh	BAZ2B inh	L3MBTL1 block	HP1b binding inh	JMJD2A Tudor inh
CCOc1ccccc1NC1c2ccccc2C(=O)N1c1cccnc1 (centres undefined)	79µM	0	-	0	0
Oc1ccc2ccccc2c1C1Nc2cccc3cccc(c23)N1	5µM	40µM	-	?	45µM
c1ccc(-n2cnc3ccccc32)cc1	0	0	-	0	0
COc1ccc(OC)c(NC(=O)c2c(NCc3ccc(OC)c(OC)c3)sc3c2CCC(C)C3)c1 (centres undefined)	12.6µM	?	-	?	50.1µM
COc1ccc(-c2nc(N3CCN(S(=O)(=O)c4ccccc4)CC3)c3ccccc3n2)cc1	-	-	-	0	0
COc1ccc(C(=O)Nc2ccc(-c3nc4ncccc4o3)cc2C)cc1Br	0	0	-	0	0
CC(C)C[C@@H](CN)NC(=O)c1nc[nH]c1C(=O)N[C@@H](Cc1c[nH]c2ccccc12)C(=O)CNC[C@H](C)NC(=O)c1nc[nH]c1C(=O)N[C@@H](C)C(=O)O	-	-	-	0	56µM
COc1ccc(C(=O)C[n+]2ccccc2C)cc1	0	0	0	?	25µM
CC(=O)Nc1ccccc1-c1nc2ccccc2n(Cc2cccc(Br)c2)c1=O	?	0	-	0	?
O=c1cc(-c2ccccc2)n2c(SCc3ccc([N+](=O)[O-])cc3)nnc2[nH]1	0	0	-	0	0
Cc1ccc(CN2CCN(C3CCN(S(=O)(=O)N(C)C)CC3)C(=O)C2=O)cc1	0	0	-	0	0
Cc1cc(C)cc(NC(=O)N2CCC3(CC2)Oc2ccccc2C(=O)N3Cc2ccccc2F)c1	0	0	-	0	0
COc1ccc(CCNC(=O)CCC(=O)N2CC(C)Oc3ccccc32)cc1OC (centres undefined)	0	0	0	0	0
Cc1ccc2nc(NC(=O)C3CCN(S(=O)(=O)c4cccc5nsnc45)CC3)sc2c1	0	?	0	0	0
CCOC(=O)C[n+]1c(C)sc2ccc(OC)cc21	1.26µM	?	0	?	50.1µM
C=CCN1CCN(C(c2ccc(OC)c(OC)c2)c2nnnn2C(C)(C)C)CC1 (centres undefined)	50µM	79µM	0	0	0
C[C@H](CO)N1C[C@H](C)[C@@H](CN(C)CC2CCCCC2)Oc2c(NC(=O)Cc3ccccc3)cccc2C1=O	-	-	0	0	56.2µM
O=[N+]([O-])c1cc(S(=O)(=O)Nc2ccccc2)ccc1N1CCN(c2ccccc2)CC1	32µM	40µM	?	?	10µM
COc1cc(C(=O)NCC(=O)N/N=C/c2ccc(-c3cccc([N+](=O)[O-])c3)o2)cc(OC)c1OC	10µM	0	-	0	0
COc1ccc(OCC(=O)Nc2cc(-c3nn4c(C)nnc4s3)ccc2C)cc1	0	0	0	0	0
CCCCCCCCCCCCC/C=C/[C@@H](O)[C@H](CO)NC(C)=O	0	-	-	-	-
CCCCCCCN(c1ccccc1)[C@@H]1C[C@H]2CCCC(=O)N3CC[C@@H](C1)[C@@H]23	-	-	-	0	45µM
O=C(NC1CCCCC1)c1ccc(CSc2nc3ccncc3n2Cc2cccc(F)c2)cc1	0	0	-	0	0
O=S(=O)(O)c1c(NS(=O)(=O)c2ccccc2)ccc2ccccc12	-	-	-	0	89µM
COc1ccc(OCCCCn2c(-c3ccc(Cl)cc3)nc3ccccc3c2=O)cc1	0	0	-	0	0
SMILES	G9a inh	BAZ2B inh	L3MBTL1 block	HP1b binding inh	JMJD2A Tudor inh
CC(C)(C)c1nnc(NC(=O)c2ccc3c(c2)OCO3)s1	3.5µM	0	-	?	89µM
Cn1c(=O)c2c(nc(NCc3ccccc3)n2Cc2ccc(Cl)c(Cl)c2)n(C)c1=O	0	0	-	0	0
Cc1ccc(S(=O)(=O)CCC(=O)OCC(=O)N2CCN(S(=O)(=O)c3ccccc3)CC2)cc1	50µM	0	0	0	0
O=S(=O)(Nc1cccc(-c2ccc(N3CCOCC3)nn2)c1)c1cc(Cl)ccc1Cl	?	0	0	0	0
Nc1nnc(SCC(=O)Nc2cccc(S(N)(=O)=O)c2)s1	0	0	0	0	0
Cn1c(=O)c2[nH]c(CN(Cc3ccccc3)Cc3ccccc3)nc2n(C)c1=O	0	0	0	0	0
O=C(Nc1ccc(Br)cc1)C1CCCN1S(=O)(=O)c1ccc(F)cc1 (centres undefined)	0	0	-	0	0
COC(=O)c1sc(N2C(=O)C(O)=C(C(=O)c3ccc(C)o3)C2c2ccc(OC)c(OC)c2)nc1C (centres undefined)	31.6µM	0	-	0	?
COc1ccccc1CNC(=O)CSC1=Nc2ccccc2N=C(c2ccc(F)cc2)C1	0	0	-	0	0
Cc1ccc(-n2ncc3c(NC4CCCCC4)ncnc32)cc1	0	0	-	0	0
CS(=O)(=O)N(CCC#N)Cc1ccc(/C=C2\C(=O)Nc3ccccc32)o1	44.7µM	0	0	0	0
CC(=O)Nc1nonc1-c1nnc(SCC(=O)Nc2cc(C)ccc2C)n1-c1ccccc1	0	0	-	0	0
CC1=C(C(=O)O)N2C(=O)C(NC(=O)c3ccc(F)cc3)C2SC1 (centres undefined)	0.891µM	0	0	0	?
COc1ccc(NC(C)=[N+](C)CCNS(=O)(=O)c2ccc(Cl)cc2)cc1Cl	-	0	-	0	0
Cc1ccc(NC(=O)CN2CCN(C)CC2)cc1Br	-	50.1µM	0	?	5.62µM
COc1cc(C(=O)Nc2c(C(=O)O)[nH]c3ccccc23)cc(OC)c1OC	15.8µM	0	-	0	0
CCN1CCN(CCC2Oc3cc([N+](=O)[O-])ccc3NC2=O)CC1 (centres undefined)	?	0	0	0	0
COc1ccc(CCNCc2cc(C)n(-c3ccc(OC)cc3)c2C)cc1	0[2.33 µM]	28.2µM	-	?	20µM
O=[N+]([O-])c1ccc(O)c(/C=N/Nc2nc3ccccc3[nH]2)c1	0	31.6µM	?	0	?
Cc1ccc(CNC(=O)C2c3ccccc3C(=O)N3CCc4ccccc4C23)o1 (centres undefined)	31.6µM	?	0	0	0
CCN(CC)c1ccc(NC(=O)c2cccnc2)c(C)c1	32µM	0	0	0	0
O=[N+]([O-])c1ccc(NC(=S)N2CCN(c3ccccc3)CC2)cc1	?	0	0	0	0
COc1cc(Cl)c(C)cc1NC(=O)CSCc1nc(-c2ccc(OC)c(OC)c2)no1	0	0	-	0	0
Cc1ccc(S(=O)(=O)N2CN(CC3CCCO3)c3nc4ccccc4nc32)c(C)c1 (centres undefined)	32µM	?	-	0	0
CN1CCN(c2ncc3nc(-c4cccs4)c(=O)n(CCC#N)c3n2)CC1	0[0.501 µM]	-	-	-	-
SMILES	G9a inh	BAZ2B inh	L3MBTL1 block	HP1b binding inh	JMJD2A Tudor inh
Cn1cnnc1Sc1ccc(/C=C(\CCC(=O)O)c2nc3ccccc3s2)cc1[N+](=O)[O-]	?	?	0	0	0
CCOC(=O)c1c(NC(=O)CSc2nnc(C)c(=O)[nH]2)sc(C)c1-c1ccc(C)cc1	0[12.7 µM]	0	-	0	0
O=C(CNc1ccc(Br)cc1)c1ccc(O)cc1	44.7µM	0	-	0	?
CN(C)CCC(=O)c1cccc(Br)c1	2µM	0	0	?	0
O=C(NCc1cccnc1)C1CC(c2ccccc2O)=NO1 (centres undefined)	25µM	?	0	0	50µM
O=C(c1ccco1)N1CCCC(c2nc3c(nnn3Cc3c(Cl)cccc3Cl)c(=O)[nH]2)C1 (centres undefined)	0	0	-	0	0
